Source: the supplement of paper PMC4466236
Whole data set: some 33,000 sequences, median “E-score (dimensionless, -0.5 to 0.5)” near -0.058, cut for the highest 2% near 0.35. The sample holds the highest values, similar sequences and a random draw of the others, so the mix is not that of the screen.

system: MvaT; experiment: PBM 8-mer E-score (mean of HK and ME arrays) (E-score (dimensionless, -0.5 to 0.5)); higher = stronger relative binding preference
Experimental: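 Protein binding microarray: GST-tagged full-length MvaT (P. aeruginosa PAO1) bound to two universal double-stranded 60-mer arrays (ME and HK), each with a constant 25-mer primer and a variable 35-mer region covering all 8-mers. The 8-mer E-score (rank-based, range -0.5 to 0.5, >0.45 = specific binding) is the mean of the two arrays.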

Sequence | PBM 8-mer E-score
CCTTTATA | 0.193
CTTAATCA | 0.174
GGTATGAC | -0.144
TACGAGCA | -0.0785
AGGAAGAG | -0.188
ATTTCTGC | 0.125
CTAAGTCA | -0.101
AACGCTGC | 0.0312
AATAAAAA | 0.415
ATACTGGG | 0.00507
AAATTACA | 0.274
AGTGGTAG | 0.00056
ATTCCTCA | 0.129
AGATTAAG | 0.175
ACATTTTG | 0.0944
CATTTTCG | 0.126
AAATAATC | 0.301
GCAGGACC | -0.179
CGTAATCA | 0.0215
ACACCCCC | -0.251
CCCCGTGA | -0.306
GATAAAGA | 0.271
ACTGGATA | 0.12
CCTATATA | 0.35
ATACATAC | 0.319

Sequence | PBM 8-mer E-score
CTAATGTA | 0.23
TGTTATAA | 0.437
CAATATAG | 0.331
TACTATAA | 0.387
ATTAATTG | 0.391
GATATCTA | 0.267
CCAGGTCA | -0.141
AAATAGTC | 0.235
AAAAGTTT | 0.352
AAAATTAA | 0.387
GTAGTTAA | 0.283
ATTTAAAA | 0.377
AATGTAAT | 0.365
TATAATCA | 0.389
ATATTGTA | 0.376
AATCCGCC | -0.0734
ATAGAGAG | 0.188
AACCTACC | -0.156
CACTTGTA | 0.139
CTTAAATC | 0.0452
CGTGCGCC | -0.27
AACACACA | 0.187
CATAAGGG | -0.214
AACTTCAG | 0.158
ATAATAGA | 0.364

Sequence | PBM 8-mer E-score
CTCTATCC | -0.0794
CAGTGTCC | -0.176
AACCACTC | 0.00691
CTTGGCCC | -0.249
AGAATATG | 0.277
AACCATCA | -0.0905
GTCCAATA | 0.0714
AAAGTATG | 0.216
ATATTTAA | 0.462
ACGGTAAT | 0.18
AGCCGCAA | -0.0521
GTGTATAA | 0.202
AGCTTGCG | -0.227
CTATAAAC | 0.223
ATCATAAT | 0.245
GAGAATTA | 0.23
CAAAAATA | 0.287
ACTACGAG | 0.0492
GATATAAA | 0.344
GCGTGGAC | -0.192
AAATAACC | 0.375
ATACATAT | 0.394
ATACCCTC | -0.12
AATTAATC | 0.366
CACTACGA | -0.0417

Sequence | PBM 8-mer E-score
ATGATCGG | -0.174
ACAGTCTA | -0.0014
CTTAATGA | 0.0908
TCCTCAGA | -0.142
TTAAAAAA | 0.305
AATTATGT | 0.366
GCCCCACC | -0.292
CACTATTA | 0.357
CACTTTAA | 0.274
AGCTGGCC | -0.255
AGTACAGG | 0.0418
GTCTTCGA | -0.0711
GGTCCTCA | -0.193
AACATTAA | 0.397
GTGGCCAA | -0.191
AATATTAT | 0.445
AAGAATAA | 0.368
TAAATACA | 0.35
GTAATATA | 0.436
ATATTTCA | 0.329
CATCCTTA | 0.0793
CAATTCTA | 0.109
TATGGACA | 0.0866
AATAAGAG | 0.222
ACACCATA | 0.0603

Sequence | PBM 8-mer E-score
ATAATGAT | 0.275
AATATTGC | 0.307
ATAATTTA | 0.416
AGATTGAC | -0.15
AGATATAA | 0.373
AATTATCG | 0.336
CTCATAAG | -0.122
CTATATAA | 0.421
AAACTTAT | 0.381
CTCTATTA | 0.267
AAAGTATC | 0.211
CAACACTA | 0.11
GAATACTA | 0.212
AAGTAGAC | 0.0778
ATATAAAA | 0.431
GAGCAGGC | -0.379
AAATTTGT | 0.264
GCAATCCA | -0.0685
ATGCATAG | -0.0132
AGATTATC | 0.255
TCCTTCCA | -0.27
GAGTTAGC | -0.00613
ACTTTTAC | 0.211
AATATCAA | 0.338
AAGTTTTA | 0.318

Sequence | PBM 8-mer E-score
ACCTATAA | 0.208
AACATATT | 0.392
CTAATGAA | 0.132
CTATAACA | 0.297
AGAAGTTA | 0.279
GGTATTAA | 0.34
ATTTATCC | 0.286
GTGCGTTA | 0.133
ATAAAAGG | 0.119
GAAGTTCA | 0.16
AGTTAAGG | 0.135
TCCCGGAA | -0.126
CAAACTAC | 0.248
CACATATG | 0.196
CCAAACAC | 0.111
ACGACTAG | -0.185
GTAATACA | 0.295
ATATAGAG | 0.351
CTTTTGTC | 0.0941
CCAATTAG | 0.073
AGTCTAAC | 0.049
CAGGCCGG | -0.188
CTGTTTCA | -0.122
TTGTACAA | 0.161
CATGTCAG | -0.042

Sequence | PBM 8-mer E-score
ACACATTA | 0.355
ACAGCAAG | -0.0242
ATTGGTAC | 0.139
ATAAGTTG | 0.342
TGTCCCAA | 0.187
CATATATG | 0.449
TGATAAAA | 0.258
AGTGCTAT | 0.172
TACGTGCA | 0.0131
ATAATATC | 0.437
AAATTAAT | 0.426
AATATTCT | 0.36
TACTTAAA | 0.302
ACTTATTG | 0.29
CTAAATTA | 0.336
CGGTGCTA | -0.21
CTTAAAAG | 0.166
CACGGGGA | -0.0937
AACTTAAG | 0.333
GAAACATA | 0.343
AAGTATAG | 0.167
GATAATAC | 0.301
AGTGATCG | -0.118
AAATATGG | 0.278
ACACTAGT | 0.258

Sequence | PBM 8-mer E-score
CAATGTCC | -0.106
AAATACAA | 0.33
ATAAACTA | 0.356
CACTTATC | 0.14
ATCTAGCA | 0.152
ACAGGGCT | -0.196
AGGACGTA | -0.138
ATAATACA | 0.407
GTGATATA | 0.247
AGTAATTC | 0.144
CGGTACTA | -0.0157
CAACATTA | 0.293
ATTATTCA | 0.328
CATATACC | 0.166
ACAGACTA | 0.136
CTGCCACC | -0.166
AGCAGACG | -0.169
AAGCGGTG | -0.19
ACAAATGC | 0.0069
AACATAAC | 0.245
CTATATGA | 0.124
CCATGTAA | 0.171
CGGAGTAC | -0.128
ATTATCAG | 0.354
GTATACAA | 0.319

Sequence | PBM 8-mer E-score
GTAAATAA | 0.366
AAGATATC | 0.26
ACAAATAG | 0.268
CAATTACA | 0.288
GAAATATC | 0.227
CTACATTA | 0.241
CTTATAAA | 0.377
CCCATCGG | -0.267
TAATACAA | 0.397
TAAGTTCA | 0.353
CGTTATAG | 0.2
AGTCCAGA | -0.101
ATTAATCG | 0.336
ATCGGCGC | -0.104
CAATAATA | 0.418
CCCCACTA | -0.172
GCTCGCAA | -0.107
AGTTTATA | 0.424
CTATACTC | -0.0354
